A selection: hits, their analogues and other compounds. The true share with any hit is near 7.5%.
FLuc modulator: counter-screen for miR-21 project: firefly luciferase inhibitors or activators | P08659 | purified FLuc, Km substrates, luminescence inhibition | Potency, µM (series often up to 57.5 µM), for the others: top-dose activity change, negative = inhibition, most hits filed as inhibitors | 360,000 compounds, 6.9% hits | AID 588342;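 further: plate controls were vehicle for no effect and reference inhibitor for full effect; nearly all actives have a fitted effect of over 55% in size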
Target sequence (P08659 whole entry, looked up): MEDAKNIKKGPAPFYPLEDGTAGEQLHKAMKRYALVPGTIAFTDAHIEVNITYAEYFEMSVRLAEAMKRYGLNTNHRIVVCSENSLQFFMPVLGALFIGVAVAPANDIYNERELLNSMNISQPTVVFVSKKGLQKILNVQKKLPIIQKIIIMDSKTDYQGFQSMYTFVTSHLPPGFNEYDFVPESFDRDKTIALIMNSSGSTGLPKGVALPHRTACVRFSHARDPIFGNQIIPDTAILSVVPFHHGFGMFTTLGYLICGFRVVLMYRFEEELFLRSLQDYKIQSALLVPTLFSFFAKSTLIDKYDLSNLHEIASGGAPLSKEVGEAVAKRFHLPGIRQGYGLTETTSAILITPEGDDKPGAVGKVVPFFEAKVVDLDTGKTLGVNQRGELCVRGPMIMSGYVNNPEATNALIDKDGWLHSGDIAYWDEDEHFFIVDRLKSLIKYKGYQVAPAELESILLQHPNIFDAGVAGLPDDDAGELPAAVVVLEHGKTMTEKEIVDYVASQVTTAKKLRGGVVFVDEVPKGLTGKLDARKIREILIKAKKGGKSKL
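Biochemical qHTS of compounds, final roughly 60 µM downward over six points, against 10 nM purified firefly luciferase using Km concentrations of substrates (10 uM D-luciferin, 10 uM ATP) in Tris acetate pH 7.5 buffer; luminescence output.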
ELG1 genotox: genotoxicity induction in ELG1-luciferase HEK293T cells; HEK293T ELG1-luciferase reporter, luminescence, 16 h; Potency, µM (top dose mostly 46 µM), for the others: top-dose activity change, positive = activation, most hits filed as activators; 330,000 compounds, 1.3% hits; AID 504466; further: % of control where 0% means no effect; nearly all actives have a fitted effect of over 60% in size
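Genotoxic stress is detected as increased luminescence from luciferase-tagged ELG1 in HEK293T cells, measured with ONE-Glo after a 16 hr treatment at 37 °C.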
SMN2 splice enh: SMN2 splice variant enhancement; HEK293 SMN2-luciferase splicing reporter, luminescence, 30-36 h; Potency, µM (top dose mostly 46.1 µM), for inactives: top-dose activity change, positive = activation, hits mostly activators; 210,000 compounds, 2.8% hits; further: % of control where 0% means no effect; nearly all actives have a fitted effect of over 55% in size
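HEK293 cells carry an SMN2 minigene-luciferase reporter in which exon 7 inclusion puts luciferase in frame. Cells were seeded at 2000 cells/well, attached for 10-12 hours, then exposed to compounds for 30-36 hours at 37C before ONE-Glo luminescence.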
Rab9 promoter act: Rab9 promoter activation. Huh7 Rab9 promoter-luciferase reporter, luminescence, 24 h. 320,000 compounds, 2.8% hits. Potency, µM (titrated, usually from 9.22 µM), inactives show top-dose activation, negative = inhibition, actives largely listed as activators. AID 485297; further: % of control where 0% means no effect; nearly all actives have a fitted effect of over 60% in size
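Cell-based reporter: Huh7 stable for Rab9 promoter-driven luciferase, plated in reduced-serum medium with 10% FBS at 1500 cells/well, compound-treated 24 h at 37 °C, luminescence read after 10 min reagent.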
KinaseGlo FLuc: Kinase-Glo luciferase inhibition (counter-screen) | Q27757 | Potency, µM (titrated, usually from 38.3 µM), for the others: at the highest dose activity change, negative = inhibition, hits mostly inhibitors | Kinase-Glo luciferase, ATP luminescence, 8 min | 200,000 compounds, 0.28% hits; further: on the % scale 0 is the no-effect control and ±100 the full control effect; nearly all actives have a fitted effect of over 60% in size
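Kinase-Glo luciferase light output from ATP and luciferin was measured with 10 uM ATP, within the enzyme's linear range. Buffer: 50 mM imidazole pH 7.2, 50 mM KCl, 7 mM MgCl2, 0.01% Tween 20, 0.05% BSA; luminescence read after 8 min at ambient temperature.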
NPC1 promoter act: activates the NPC1 promoter | Huh7 NPC1 promoter luciferase reporter, 24 h | Potency, µM (series often up to 9.22 µM), for the others: at the highest dose activation, most hits filed as activators | 320,000 compounds, 2.4% hits | AID 485313; further: % of control where 0% means no effect; nearly all actives have a fitted effect of over 60% in size
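Huh7 reporter cells (NPC1 promoter driving luciferase) are dosed with compound for 24 h at 37 °C, 5% CO2; luciferase detection reagent is then added and luminescence measured after 10 min at ambient temperature.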
* = called active by the depositor; ? = inconclusive; · = no result given; [ ] = another dose, or the depositor's remark. The call rests on the fitted dose curve; in most records, active means well fitted curve in the direction sought with a large enough effect; inconclusive means small, poorly fitted or top-dose-only effect, or another doubt; inactive means no such curve, though single readings can be large; an effect the other way counts as inactive or inconclusive. Potency means the concentration at half of the fitted maximal effect.

SMILES	FLuc modulator	ELG1 genotox	SMN2 splice enh	Rab9 promoter act	KinaseGlo FLuc	NPC1 promoter act
CCOc1ccc(NC(=O)CN2C(=O)C(c3ccccc3)=NC23CCC(C)CC3)cc1 (stereo unspecified)	-7%	·	-7%	·	·	·
COc1cc(/C=C/C(=O)OCC(=O)Nc2cc(S(=O)(=O)N(C)C)ccc2Cl)ccc1O	?	1%	·	-4%	·	0%
O=C(COc1ccc(NC(=O)c2cccs2)cc1)c1ccc(F)cc1	1.9µM*	22%	·	18%	·	11%
CCCOc1cccc(C(=O)N(Cc2sccc2C)C2CCS(=O)(=O)C2)c1 (stereo unspecified)	-1%	·	-15%	·	·	·
NC(=O)C1CC(=O)N(c2ccc(OCC(=O)Nc3ccccc3F)cc2)C1 (stereo unspecified)	17µM*	?	·	2.2µM*	·	?
CC(NC(=O)C1CCC(CNS(=O)(=O)c2ccc3c(c2)C(C)(C)C(=O)N3C)CC1)c1ccccc1 (stereo unspecified)	1%	-1%	·	-4%	·	2%
C=CCSC1=N/C(=C\c2ccsc2)C(=O)S1	?	-1%	3%	-5%	-1%	-1%
COc1ccc(CCNC(=O)c2nnn(-c3ccc4c(c3)OCCO4)c2N)cc1OC	19µM*	10%	·	-5%	3%	13%
Cc1ccc(S(=O)(=O)NC23CC4CC(CC(C4)C2)C3)cc1	·	0%	·	-12%	·	-1%
O=C(NC(=S)Nc1cccc(NC(=O)c2ccc(Cl)cc2Cl)c1)c1cccs1	2%	-2%	-7%[1.84 µM]	0%	1%	6%
CCN(Cc1ccccc1)C(=O)CN1C(=O)COc2ccc(S(=O)(=O)N3CCOCC3)cc21	-2%	·	·	·	·	·
CCc1ccc(/C=C2\SC(=S)N(CCC(=O)Nc3cc(C)on3)C2=O)cc1	17µM*	-2%	·	-6%	·	2%
c1ccc(Cc2nc3ccccc3o2)cc1	19µM*	15%	-3%	7%	-9%	1%
O=C1C(C=Nc2ccccc2)=C(O)c2ccccc21	0.54µM*	?	16µM*	1.6µM*	13µM*	3.2µM*
Cc1ccc(NC(=O)N2CCCCCC2)cc1C	17µM*	?	·	3.2µM*	·	4.5µM*
COc1ccc(-c2csc(NC(=O)c3ccc(N4C(=O)CCC4=O)cc3)n2)cc1	0%	0%	3%	-9%	0%	-8%
N/C(=N\OC(=O)COc1ccc(Br)cc1Cl)c1ccncc1	6.7µM*	?	11µM*	3.5µM*	2%	3.5µM*
O=C(Nc1sc2c(c1C(=O)O)CCCCC2)c1cccs1	2.7µM*	7%	?	4.5µM*	-6%	?
O=C(CSc1nc2ccccc2o1)N/N=C/c1ccccc1	-2%	16%	-4%[1.84 µM]	1%	-2%	-2%
O=C(Cc1c(Cl)cccc1Cl)OCc1ccccn1	?	23µM*	·	25%	·	25%
Cc1ccsc1/C=N/NC(=O)c1c[nH]c2ccccc12	12µM*	?	?	2.5µM*	-3%	4.5µM*
O=C(c1cnn(C(=O)CN2CCCC2=O)c1)c1ccccc1O	0%	-4%	·	-2%	·	-3%
CC1CCCCN1C(=O)COC(=O)CNC(=O)c1sc2ccccc2c1Cl (stereo unspecified)	?	-2%	·	-4%	·	0%
COc1ccc(C(=O)Nc2ccccc2C(=O)N/N=C/c2ccco2)cc1	0.48µM*	?	·	?	2.8µM*	16%
Nc1ccc(O)cc1C(=O)OCC(=O)C12CC3CC(CC(C3)C1)C2	15µM*	-1%	-23%	-6%	1%	0%
SMILES	FLuc modulator	ELG1 genotox	SMN2 splice enh	Rab9 promoter act	KinaseGlo FLuc	NPC1 promoter act
CCCC(=O)NC1CC(=O)N(c2ccc3c(c2)OCCO3)C1 (stereo unspecified)	-2%	·	·	·	·	·
Cc1ccc2oc(C(=O)NC3CCS(=O)(=O)C3)c(C)c2c1 (stereo unspecified)	-16%	17%	·	14%	·	17%
COCC(=O)Nc1nnc(-c2ccc(C(C)(C)C)cc2)s1	1.9µM*	3.7µM*	8.9µM*	0.56µM*	1%	1.1µM*
Cc1ccc(NC(=O)c2cc(F)c(F)cc2Cl)nc1	8.5µM*	?	·	0.89µM*	-8%	1.8µM*
CCN(C(=O)C1CCC(CNS(=O)(=O)c2cccc3nsnc23)CC1)c1ccc(C)c(C)c1 (stereo unspecified)	7%	·	-7%	·	·	·
COc1ccc(C2CC(=O)N(Cc3ccc(F)cc3)c3ccccc3S2)cc1OC (stereo unspecified)	0%	·	-42%	·	·	·
N/C(Cc1cccs1)=N\OC(=O)COc1ccccc1Cl	24µM*	23µM*	-5%	?	0%	15%
CN1C(=O)/C(=C\C(=O)c2cccs2)c2ccccc21	19µM*	-13%	-20%	-10%	0%	4%
CCOc1ccc(CCNC(=O)Cn2nnc(-c3ccc(OC)c(OC)c3)n2)cc1OCC	-7%	·	-3%	·	·	·
O=C(CSc1ccccc1)NC1=NCCS1	13µM*	1%	·	-3%	·	1%
O=C(O)c1ccc(C=C(c2nc3ccccc3s2)c2nc3ccccc3s2)cc1	12µM*	-1%	0%	2%	7%	-3%
Cc1cc(NC(=O)c2cc(F)c(F)cc2Cl)no1	-16%	3%	1%	3%	-2%	-1%
CCn1c(O)c(N=Nc2ccc3ccccc3n2)c2ccccc21	3µM*	5.8µM*	·	1.1µM*	·	3.2µM*
CCN(CC)C(=S)SCC(=O)c1ccc(Br)cc1	19µM*	?	?	?	0%	?
COc1ccc(/C=N/NC(=O)c2nnn(-c3nonc3N)c2-c2cccs2)cc1OC	19µM*	-11%	·	11%	·	0%
CC(C)(C)c1ccc(-c2cnco2)cc1	17µM*	3%	·	1%	·	2%
Cc1ccc(NC(=O)Cn2nc(C(F)(F)F)c3c2CCC3)cc1C	1%	·	-2%	·	·	·
COC(=O)C(=O)C/C(=N/Nc1ncnc2ccccc12)c1ccc(Cl)cc1	9.5µM*	5%	·	-1%	·	-7%
CCN(CC)S(=O)(=O)c1ccc2c(c1)N(CC(=O)N1CCN(c3cccc(Cl)c3)CC1)C(=O)CO2	0%	·	·	·	·	·
COc1ccc(S(=O)(=O)N(CC(=O)Nc2ccc(F)c(Cl)c2)c2ccc(C)cc2)cc1OC	-3%	·	·	·	·	·
O=C(Nc1nnc(/C=C/c2ccccc2)s1)c1ccco1	12µM*	4%	·	22%	·	18%
Cc1nc2c(-c3ccc(Cl)cc3)cnn2c2c1CCC2	?	4%	25%	?	3%	?
O=C(NC1=NCCS1)c1cc(-c2cccnc2)nc2ccccc12	?	-3%	-11%	5%	-3%	-1%
Cc1ccc(NC(=O)CNCCCN2CCOCC2)cc1S(=O)(=O)N1CCCCC1	1%	-8%	·	2%	·	-2%

High-throughput results (PubChem)
